Results from PubChem BioAssay AID540333 (Southern Research Specialized Biocontainment Screening …, 2011).
The campaign covered roughly 10,000 compounds. About 320 (3.2%) were called active. The list comes from a sample in which actives are over-represented; it also holds similar structures and randomly drawn compounds. Values without a mark were called inactive. No stated cut-off is given here; in the data, active means CPE inhibition mostly above about 9.1% (no sharp cut-off); inactive means mostly below about 7.2%.

Assay: Dengue virus cytopathic effect inhibitors, cell-based, CPE readout, HTS (AID 540333)
Conditions: Dengue virus CPE inhibition in host cells, at 20 µM; hits give high values

Compound	CPE inhibition
O=C(CSCc1ccccc1)Nc1ccc(F)c(F)c1	inactive
O=C(CCC(=O)N1CCN(S(=O)(=O)c2ccc(Cl)cc2)CC1)Nc1ccc2ccccc2c1	11% (active)
COc1ccccc1NS(=O)(=O)c1cccc(C(=O)N/N=C/c2ccc3c(c2)OCCO3)c1	inactive
CCNC(=O)c1cc(Cl)ccc1OC	0.845%
CC(=O)Nc1sc(C)c(C)c1C(=O)OCC(=O)N(CC(C)C)C1CCS(=O)(=O)C1 (centres undefined)	1.31%
O=C(N/N=C\c1ccc(-c2ccccc2[N+](=O)[O-])o1)C1COc2ccccc2O1 (centres undefined)	0.26%
COc1cccc(NC(=O)CCC(=O)Nc2cccc(OC)c2)c1	0.18%
CC(C)Cc1nc(Nc2ccc(S(=O)(=O)N3CCCC3)cc2)c2nnn(Cc3ccccc3)c2n1	19.9% (active)
c1ccc2sc(Nc3nc4cc5c(cc4s3)OCO5)nc2c1	0.275%
Cc1cccc(C)c1-n1c(SCC(=O)N2CC(=O)Nc3ccccc32)nc2ccccc2c1=O	1.7%
O=C(CSc1nc2ccc(Cl)cc2[nH]1)N1CCN(C(=O)c2ccco2)CC1	0.04%
CCOc1ccc(-c2cn(-c3cccc(SC)c3)c(=O)[nH]2)cc1	0.42%
O=c1c2ccccc2cnn1Cc1n[nH]c(=S)n1-c1ccccc1	0.01%
COc1cc2c(cc1OC)CN(C(=S)Nc1c(C)cccc1C)CC2	inactive
COc1ccc(CN2C(=O)/C(=C/c3ccncc3)SC2=S)cc1	inactive
Cc1ccccc1-c1ccc(C(=O)NCc2ccccc2)o1	inactive
N#CC1=C(N)Oc2cc(O)c(C=Nc3ccccc3)cc2C1c1ccccc1 (centres undefined)	5.12%
Cc1cc(C)nc(NC(=NCCc2c[nH]c3ccccc23)NC(=O)Nc2ccc(Cl)c(Cl)c2)n1	7.48%
Cc1ccc(-n2c(SCC(=O)N/N=C/c3ccc(C)s3)nnc2-c2ccccc2)cc1	6.83%
Cc1cccc(C)c1-n1c(C)cc(/C=N\NC(=O)CC(=O)NC2CCCCC2)c1C	0.17%
FC(F)Oc1ccccc1NC(=S)Nc1cccc(Cl)c1Cl	0.195%
COC(=O)c1ccc(Oc2c(Cl)cccc2[N+](=O)[O-])cc1	0.625%
Cc1cccc(CSC(Nc2ccc(F)cc2)=C(C#N)C#N)c1	0.46%
O=C(Nc1cc(Cl)ccc1Oc1ccccc1)c1ccc(F)cc1	7.54% (active)
CCCCNC(=O)c1onc(CSc2ccccn2)c1C(=O)NCCCC	1.85%

Compound	CPE inhibition
N#Cc1ccc(C23CC4(C2)[C@H](CN(P(=O)(c2ccccc2)c2ccccc2)[C@@H]4c2ccccc2)C3c2ccc(Cl)nc2)cc1 (some centres undefined)	18.1% (active)
COC(=O)C(C)Sc1ncnc2c1c(-c1ccccc1)cn2-c1ccc(OC)cc1 (centres undefined)	2.83%
CCOC(=O)c1cccc(C2=CC(=O)C[C@H](c3ccc(OC)cc3)C2)c1	11.8% (active)
Nc1cc(Cl)ccc1C(=O)OCC(=O)NC(=O)NCc1ccccc1	19.5% (active)
Cc1cccn2c(=O)c(/C=C(\C#N)C(=O)NCc3ccco3)c(N3CCC(C(N)=O)CC3)nc12	0.26%
COc1cc(OC)cc(-c2c(-c3ccc(F)cc3)c3cc(-c4cnc(OC)nc4)ccc3n2C)c1	2.91%
CCC(=O)NC(c1ccccc1Cl)c1c(O)ccc2ccccc12 (centres undefined)	4.07%
CC(=O)c1cc(-c2ccccc2)n(CC(=O)Nc2cccc(C)c2C)c1C	0.49%
O=C1CC(c2ccccc2)Sc2nc(-c3ccccc3)c(-c3ccccc3)n21 (centres undefined)	inactive
O=S(=O)(c1ccc(Cl)cc1)N1CCN(C(=S)Nc2ccc(F)c(Cl)c2)CC1	13.6% (active)
Cc1ccc(CC2SC(=Nc3ccccc3)N(c3ccccc3)C2=O)cc1 (centres undefined)	4.75%
Cc1cccc(/C(N)=N/OC(=O)c2ccc3c(c2)OCO3)c1	0.195%
CCn1cc([N+](=O)[O-])nc1C	0.275%
COc1cc(/C=C2/C(=O)NN(c3ccc(Cl)cc3)C2=O)ccc1OC(=O)c1ccco1	8.14% (active)
O=C(NCC1CCCO1)C(c1cccs1)N(Cc1ccccc1)C(=O)c1ccc(-c2ccccc2)[nH]1 (centres undefined)	8.12%
O=C(CN1CCCCCCC1)N/N=C/c1ccccc1F	0.805%
Cc1cccc(CC(=O)N2CCN=C2SCc2ccc([N+](=O)[O-])cc2)c1	inactive
CC1(C)C=C(c2ccc(C=O)s2)CC(C)(C)N1C=O	0.13%
Nc1nonc1C(=O)NCCNS(=O)(=O)c1ccc(F)cc1	inactive
Cc1ccc(-c2csc(NC(=S)NC(=O)c3cc4ccccc4o3)n2)cc1	1.54%
C=CCC(C(=O)Oc1c(C(C)(C)C)cc(C)cc1C(C)(C)C)c1ccccc1 (centres undefined)	12.5% (active)
CCOC(=O)CN1C(=O)N[C@@H](c2ccccc2)[C@@H](C(=O)OC)[C@H]1C	0.065%
COCCNC(=S)N1CCc2cc(OC)c(OC)cc2C1COc1ccc(C(C)C)cc1 (centres undefined)	15.5% (active)
CCOc1ccccc1NC(=S)N(Cc1cc2ccc(C)cc2[nH]c1=O)CC1CCCN1CC (centres undefined)	inactive
C=CCn1c(SCC(=O)c2[nH]c(C)c(C(=O)OCC)c2C)nc2scc(-c3ccc(OC)cc3)c2c1=O	inactive

Compound	CPE inhibition
COc1cc(OC)cc(-c2c(-c3cccs3)c3cc(-c4cccc5[nH]ccc45)ccc3n2C)c1	11.7% (active)
CC(C)(C)c1ccc(-c2ccc3c(c2)S(=O)(=O)c2ccccc2C3=O)cc1	2.16%
Cc1cccc(OCCCC(=O)Nc2ccc(N(C)C)cc2)c1	0.66%
CCCOC(=O)c1ccc(NC(=O)C(CC)CC)cc1	inactive
COc1ccc(C(=O)n2cc(C(=O)c3cc(C)ccc3O)cn2)cc1	inactive
COc1cc(C(=O)Nc2nc(-c3ccc(Cl)cc3)c(C)s2)ccc1OCC(=O)Nc1ccc(F)cc1	6.33%
COc1cc(OC)c(C(=O)OC(C)C(=O)Nc2cccc(C(F)(F)F)c2)cc1OC (centres undefined)	inactive
CCC(C)NC(=S)N1CCN(C(c2ccccc2)c2ccccc2)CC1 (centres undefined)	11% (active)
O=C(Nc1ccc(Cl)c(C(F)(F)F)c1)C(=O)N1CCCCC1	1.26%
CCNC(=S)Nc1cc(Cl)ccc1Oc1ccccc1	1.55%
COc1ccc2c(c1)[C@H]1[C@H](CO2)[C@H](c2ccccc2)[C@]2(C)C(=O)Nc3cc(OC)c(OC)cc3C(=O)N12	2%
COC(=O)[C@@]12CCCCN1[C@H](c1ccc(-c3ccccc3)cc1)[C@H]1C(=O)N(C)C(=O)[C@H]12	3.82%
Cc1cccc(-n2c(C)cc(/C=C3/C(=N)N4C(c5ccccc5)=CSC4=NC3=O)c2C)c1	5.77%
Cn1cc([N+](=O)[O-])c(C(=O)Nc2ccn(C34CC5CC(CC(C5)C3)C4)n2)n1	9.72% (active)
C=CC[C@]12CCc3sccc3C1N(c1ccc(C(=O)OCC)cc1)C2=O (some centres undefined)	19.9% (active)
O=C(Nc1cc(Cl)ccc1Cl)c1ccc(-c2ccccc2)cc1	inactive
CC(C)CNC(=O)c1ccccc1NC(=O)/C=C/c1cccc([N+](=O)[O-])c1	inactive
CCn1cc([N+](=O)[O-])c(C(=O)N2N=C(c3ccc(O)c(OC)c3)CC2c2ccccc2O)n1 (centres undefined)	2.17%
COc1cccc(/C=C(/C#N)c2ccc(F)cc2)c1OCc1cccc(C(=O)O)c1	inactive
C/C(=N\NC(=O)CNc1cccc(C(F)(F)F)c1)c1ccc(Br)cc1	3.77%
O=C(N/N=C/c1cc(Cl)cc([N+](=O)[O-])c1O)NC12CC3CC(CC(C3)C1)C2	15.6% (active)
CCC(=O)NC(Nc1nc(C)cs1)(C(=O)OC)C(F)(F)F (centres undefined)	0.32%
CCOC(=O)c1cc(-c2ccccc2)sc1NC(=O)C(C)Sc1nnc(N)s1 (centres undefined)	19% (active)
Cc1cc(C)c2c(c1)cc(C)c1nnc(SCC(=O)Nc3ccccc3N3CCOCC3)n12	inactive
Cc1ccccc1NC(=O)CSc1nc(N)c2c3c(sc2n1)CSC(C)(C)C3	15.7% (active)

Compound	CPE inhibition
O=C(O)CCC(=O)Nc1ccccc1C(=O)NCc1ccccc1	1.71%
CN(C)c1cccc2c1C(=O)c1ccccc1C2=O	inactive
COCCNC(=O)c1onc(CSc2ccc(F)c(F)c2)c1C(=O)NCCOC	inactive
O=C(NCc1nnc(SCc2ccc(F)cc2)n1-c1ccc(F)cc1)C12CC3CC(CC(C3)C1)C2	9.94% (active)
CC[C@@]12C(=O)N(c3cccc(Cl)c3)C(=O)N1[C@H](c1ccc(Br)cc1)[C@@H]1C(=O)N(C(C)(C)C)C(=O)[C@@H]12	23.6% (active)
Cc1ccc(NC(=S)N2CCN(C)CC2)c(C)c1	0.8%
COC(=O)c1c(NC(=O)CN2CCC3(O)CCCCC3C2c2ccccc2OC)sc(C)c1C (centres undefined)	2.39%
CC1CCC(=O)N(CCSc2ccccc2)CC1 (centres undefined)	0.29%
CC(C)CN(CC(C)C)C(=O)CCCC(=O)N(CC(C)C)CC(C)C	inactive
Cc1cccc(-c2nsc(SCC(=O)NCc3ccc4c(c3)OCO4)n2)c1	0.255%
COc1ccc(C)cc1NC(=O)C(OC(=O)c1cc(C)oc1C)c1ccccc1 (centres undefined)	1.23%
Cc1nn(-c2ccccc2)c(Cl)c1/C=C(\C#N)C(=O)NC(C)C	20% (active)
O=C(c1ccc(COc2ccc(Cl)cc2)o1)N1N=C(C(F)F)CC1(O)C(F)F (centres undefined)	3%
COc1ccc(NC(=O)CN2C(=O)C(c3ccccc3)=NC23CCCCCC3)cc1OC	0.935%
CN(CC(=O)Nc1ccc(S(=O)(=O)N2CCCC2)cc1)Cc1ccc(Cl)cc1Cl	13.3% (active)
Cc1ccc(NC(=O)CCC(=O)NNS(=O)(=O)c2ccccc2)cc1C	inactive
CCc1cccc(C)c1NC(=O)CSc1nc(-c2ccccc2F)nc2nc[nH]c12	inactive
Cc1nnc(SCc2cc(=O)oc3ccc4ccccc4c23)n1Cc1ccccc1	inactive
Cc1ccc(NC(=O)Cc2ccc(Cl)c(Cl)c2)cc1S(=O)(=O)N(C)C	11.7% (active)
CCNc1ccc(C(=O)OCC(=O)NCc2ccc(C)cc2)cc1[N+](=O)[O-]	0.91%
COc1cccc(SCc2noc(C(=O)NCCCN3CCOCC3)c2C(=O)NCCCN2CCOCC2)c1	0.255%
O=[N+]([O-])c1ccc(CSc2nnc(Cc3ccccc3)n2-c2ccc(F)cc2)cc1	3.26%
CCOc1ccc(S(=O)(=O)N2CCN(C(=S)NCc3ccco3)CC2)cc1	0.65%
CC(Sc1nc(N)c2c3c(sc2n1)CSC(C)(C)C3)C(=O)Nc1ccccc1 (centres undefined)	6.62%
